Structures can show the parent of a compound that is named as a salt.

For this assay, the system named is Ruminococcus gnavus DSM 108212. Briefly: growth (OD595) fold change vs plate DMSO controls (fold change (ratio)); higher = more growth. As to conditions: incubation time: 27 h, anaerobic, 37 °C. The procedure, abridged:
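The measure reported is growth, taken as fold change against the median of DMSO controls on the same plate. Anaerobic mGAM cultures in 96-well plates (27 h, 37 °C) were read at 595 nm, blank-subtracted, corrected for compound background using 20 µM compound solutions in water, and multiplied by a calibration factor of 5 to give OD. Any fold change above 1.5 became NA, and 2 biological replicates were averaged.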
Take `CN1[C@@H]2CC[C@H]1C[C@@H](OC(c1ccccc1)c1ccccc1)C2` [Benztropine mesylate] (20 µM): the growth came out at 1.

In the case of `C[N+]1(CCCCC[N+]2(C)CCCC2)CCCC1` [Pentolinium bitartrate] (20 µM), the growth worked out at 0.709.

With `CC(=O)Oc1cc(C(F)(F)F)ccc1C(=O)O` [Triflusal] (20 µM), the growth stood at 0.878.

On to `COc1ccc2cc(CCC(C)=O)ccc2c1` [Nabumetone] (20 µM), for which the growth was 0.995.

For `CN1C(=O)CC(c2ccccc2)C1=O` (configuration not stated) [Phensuximide] (20 µM), the growth came out at 1.05.

In the case of `CC(N)CCCC(C)(C)O` (configuration not stated) [Heptaminol hydrochloride] (20 µM), the growth worked out at 1.12.

In the case of `CN(C)CCOC(c1ccc(Cl)cc1)c1ccccn1` (configuration not stated) [Carbinoxamine maleate salt] (20 µM), the growth was 0.88.

As for `C=CCN1CCCC1CNC(=O)c1cc2nn[nH]c2cc1OC` (configuration not stated) [Alizapride hydrochloride] (20 µM), the growth turned out to be 1.09.

Consider `CC1(C)O[C@@H]2C[C@H]3[C@@H]4C[C@H](F)C5=CC(=O)C=C[C@]5(C)[C@H]4[C@@H](O)C[C@]3(C)[C@]2(C(=O)CO)O1` [Flunisolide] (20 µM), for which the growth turned out to be 0.998.

In the case of `C=CC(N)CCC(=O)O` (configuration not stated) [Vigabatrin hydrochloride] (20 µM), the growth turned out to be 0.977.

`CC(N)C12CC3CC(CC(C3)C1)C2` (configuration not stated) [Rimantadine hydrochloride] (20 µM): the growth stood at 0.786.

In the case of `O=C(O)c1cc(-c2ccc(F)cc2F)ccc1O` [Diflunisal] (20 µM), the growth came out at 1.22.

Regarding `OC[C@H]1O[C@@H](O[C@@H]2[C@@H](CO)OC(O)(CO)[C@H]2O)[C@H](O)[C@@H](O)[C@H]1O` (mixture of isomers) [Lactulose] (50 µM), the growth was 0.977.

In the case of `COc1ccc2c3c1O[C@H]1C[C@@H](O)C=C[C@@]31CCN(C)C2` [Galanthamine hydrobromide] (20 µM), the growth was determined as 0.846.

For the compound `O=C(CCNNC(=O)c1ccncc1)NCc1ccccc1` [Nialamide] (20 µM), the growth came out at 0.89.

Regarding `CC(C)OC(=O)C(C)(C)Oc1ccc(C(=O)c2ccc(Cl)cc2)cc1` [Fenofibrate] (20 µM), the growth was 1.36.

On to `Cc1ccc2c(c1)c1c3n2CCNC3CCC1` (configuration not stated) [Pirlindole mesylate] (20 µM), for which the growth is 1.

Regarding `CC[N+](C)(C)Cc1ccccc1Br` [Bretylium tosylate] (20 µM), the growth was 0.996.

Consider `COC(=O)[C@H](Cc1ccccc1)NC(=O)[C@H](CC(=O)O)NCCCc1ccc(OC)c(O)c1` [Advantame] (50 µM), for which the growth stood at 0.968.

Regarding `O=C(c1cc(O)c(O)c(O)c1)c1ccc(O)c(O)c1O` [Exifone] (20 µM), the growth came out at 0.904.

Consider `COc1cc(N)cn[n+]1-c1ccccc1` [Amezinium metilsulfate] (20 µM), for which the growth amounted to 1.07.

Consider `CN[C@@H]1[C@@H](O[C@H]2O[C@H](CO)[C@@H](N)[C@H](O)[C@H]2O)OC2C[C@@H](N)[C@@H](O[C@H]3[C@H](O)[C@@H](O)[C@H](N)C[C@@H]3N)OC2[C@@H]1O` (some centres not stated) [Apramycin] (20 µM), for which the growth was determined as 1.03.

`COc1ccc2[nH]c([S+]([O-])Cc3ncc(C)c(OC)c3C)nc2n1` (configuration not stated) [Tenatoprazole] (20 µM): the growth came out at 1.14.

As to `CCCCC(=O)O[C@H]1CC[C@H]2[C@@H]3CCc4cc(O)ccc4[C@H]3CC[C@]12C` [Estradiol Valerate] (20 µM), the growth came to 1.05.

In the case of `O=C(O)CCc1nc(-c2ccccc2)c(-c2ccccc2)o1` [Oxaprozin] (20 µM), the growth was 1.06.

For `CC(C)(C)NC[C@H](O)c1ccc(O)c(CO)c1` [Levalbuterol hydrochloride] (20 µM), the growth is 0.865.

As to `COc1ccc(C(=O)c2ccc(C)cc2)c(O)c1` [Mexenone] (20 µM), the growth was determined as 0.

For the origin of these results see the supplement of paper PMC12494721.
